From PubChem BioAssay
Vif inh = HIV Vif self-association inhibitors, primary screen, imaging, HEK293T, single point; HEK293T cells, Vif self-association by quenched fluorescence, 24 h; inhibition, % at 7.49 µM; 0.35% of 340,000 active; in the data active means inhibition above about 50%, passing the limit was not always enough; inconclusive means no clear call, values can overlap the other calls; inactive means below about 31%
PvdQ inh = P. aeruginosa PvdQ acylase inhibitors, primary screen, biochemical, fluorescence, plate reader and imaging, single point. 0.063% of 340,000 active. PvdQ acylase [Pseudomonas aeruginosa LESB58]. inhibition, % at 10 µM. purified PvdQ acylase; in the data active means inhibition above about 30%, passing the limit was not always enough; inconclusive means no clear call, values can overlap the other calls;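 further: 0% = vehicle neutral wells and 100% = reference inhibitor wells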
Wnt act = Wnt/beta-catenin pathway activators, primary screen, cell-based, plate reader, single point | Wnt/beta-catenin reporter cell assay, activator | activation, % at 9.35 µM | 1.2% of 300,000 active | AID 743398, 2014; in the data active means activation above about 30%, passing the limit was not always enough; inconclusive means no clear call, values can overlap the other calls;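 further: 0% = neutral control wells and 100% = positive control wells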
Glyco luc inh = increase of ERlucT glycosylation luciferase signal, primary screen, N-linked glycosylation inhibitor project, D54 ERlucT cells, luminescence, set 2 | D54 ERlucT glycosylation luciferase reporter, 24 h; percent of 100 nM tunicamycin response | 0.23% of 360,000 active | reporter increase, % at 12.5 µM;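 active means mean luciferase reporter signal, scaled so untreated is 0 and the glycosylation-blocking control 100, at or above a set limit in every replicate; inconclusive means mean reaches the limit but not every replicate does; inactive means mean below the limit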;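 further: luciferase carries N-glycosylation sites so blocking glycosylation raises the light; 0% = median of neutral control wells and 100% = median of 100 nM tunicamycin wells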
MITF act = activators of MITF-driven TRPM1 promoter reporter, primary screen, cell-based, SK-MEL-5, luciferase, single point | SK-MEL-5 TRPM1-promoter luciferase, 24 h; % of positive control, neutral wells = 0 | 0.75% of 300,000 active | activation, % at 12.5 µM | AID 588334, 2011;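 active means mean activation of at least 80% with every replicate also reaching 80%; inconclusive means mean reaches 80% but some replicate falls short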;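 further: 0% = neutral control wells and 100% = parthenolide positive control wells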
esBAF inh = Bmi1 luciferase reporter increase in mESCs, primary screen, esBAF inhibitor project, mouse ES cells, Bmi1 luciferase knock-in, single point | 24 h; 100% = twice the neutral-well signal | reporter increase, % at 12.5 µM | 2% of 350,000 active | AID 602393, 2012; in the data active means activation above about 40%; inconclusive means no clear call, values can overlap the other calls;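 further: 0% = median of the plate's neutral control wells and 100% = double that signal; a rise in the Bmi1 reporter signal indicates esBAF inhibition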
An asterisk follows results filed as active; ? = inconclusive; . = not tested or not shown. Hits are enriched below; roughly 2.9% of the tested compounds scored in any of these assays.

SMILES	Vif inh	PvdQ inh	Wnt act	Glyco luc inh	MITF act	esBAF inh
COc1ccc(NC(=S)NC(=O)C2CCC2)cc1	-3	-4	38*	1	31	47*
O=C(NCc1ccc(F)cc1)c1ccc2c(=O)n3c(nc2c1)CCCCC3	0	-18	-4	0	.	7
CCc1cc(=O)oc2cc(OC(C)C(=O)NCc3ccccn3)ccc12 (stereo not drawn)	58*	8	-3	1	3	-1
Cc1noc(C)c1NC(=O)N(C)C[C@@H]1Oc2c(NS(=O)(=O)c3ccc(Cl)cc3)cccc2C(=O)N([C@H](C)CO)C[C@H]1C	.	.	.	.	.	0
C(=N\Nc1nc2ccccc2[nH]1)/c1ccc2c(c1)OCCO2	-2	-10	35*	-16	.	.
CCOc1ccc(/C=C2\SC(N3CCCCC3)=NC2=O)cc1	4	2	1	21	45	18
CC(C)C(=O)Nc1ccc(-c2csc(-c3ccccc3)n2)cc1	-6	-7	.	0	139*	71*
CCOC(=O)c1c(C=O)c2sc(C)cc2n1C	1	3	44*	-1	24	6
CCc1ccc2c(c1)C1(NN=C(c3ccc(C)cc3)S1)C(=O)N2 (stereo not drawn)	-5	-5	.	5	.	11
Cc1ccc(NC(=O)COC(=O)c2nn(-c3ccc(Cl)cc3)cc2O)cc1	-15	2	5	-1	31	49*
O=C(C[C@@H]1C[C@H]2c3cc(NC(=O)C4CCOCC4)ccc3O[C@H]2[C@H](CO)O1)NCc1ccc(Oc2ccccc2)cc1	.	.	.	.	.	-1
CC1(C)CC(/C=C/c2ccccc2)=Nc2ccccc2N1	-6	0	-5	0	95*	.
C[C@H](CO)N1C[C@H](C)[C@H](CN(C)S(=O)(=O)c2ccc(Cl)cc2)OCc2cn(nn2)CCCC1=O	.	.	.	.	.	5
COc1ccc(C(=O)Nc2cccc3c2CCCC3)c(OC)c1	-16	.	36*	-1	.	.
CCOc1ccc(/C(O)=C2/C(=O)C(=O)N(CCCn3ccnc3)C2c2cccs2)cc1Cl (stereo not drawn)	1	-10	18	0	.	56*
CO[C@H]1CN(C)C(=O)c2cc(NS(=O)(=O)c3cn(C)cn3)ccc2OC[C@H](C)N(C)C[C@H]1C	.	.	.	.	.	2
O=C(Nc1ncccn1)c1ccc([N+](=O)[O-])cc1	1	8	0	0	13	.
CCOC(=O)c1sc(NC(=O)c2ccc(OC)cc2)nc1C	-1	-12	7	1	22	47*
O=C(NC(C(=O)O)c1ccccc1)c1ccccc1 (stereo not drawn)	7	-10	2	0	-14	2
Clc1ccc(OCc2nc3ccccc3[nH]2)cc1	17	-6	11	-5	88*	85*
CCOC(=O)c1c(C)[nH]c(N=Nc2cccc(C)c2)c1C	-12	-3	.	-5	103*	79*
Cc1nc2ccc(NC(=O)Cc3ccccc3F)cc2s1	-3	7	-1	-5	121*	.
C[C@@H]1CCCCO[C@@H](CN(C)CC2CCCCC2)[C@H](C)CN([C@H](C)CO)C(=O)c2cc(NS(=O)(=O)c3ccc(F)cc3)ccc2O1	.	.	.	.	.	9
CCC(NC(=O)N(Cc1ccccc1)Cc1ccc2c(c1)OCO2)(C(F)(F)F)C(F)(F)F	2	1	.	-2	.	-2
COc1ccc(S(=O)(=O)N2c3cc(Cl)ccc3Oc3nc4ccccc4nc32)cc1	58*	13	-10	2	-54	1
SMILES	Vif inh	PvdQ inh	Wnt act	Glyco luc inh	MITF act	esBAF inh
Cc1cc(C(=O)NC2CCCCC2C)c2ccccc2n1 (stereo not drawn)	3	-6	-2	-1	-22	-2
CO[C@@H]1CC[C@H]2CCOc3c(C#N)cccc3C(=O)N(C)CC3(CCCCC3)CC(=O)N(C)C[C@H]1O2	.	.	.	.	.	-2
C/C(=C\C(=S)Nc1ccccc1)Nc1cccc2ccccc12	2	-7	7	1	-8	.
Cc1cc(OCc2cc(C(=O)N(C)C(C)c3ccccn3)no2)cc(C)c1Cl (stereo not drawn)	3	-11	20	2	30	57*
COc1cccc(CN(C)C(=O)c2cc(COc3c(F)cccc3F)on2)c1	-7	-6	1	0	8	3
C[C@@H]1CCCCO[C@@H](CN(C)S(C)(=O)=O)[C@@H](C)CN([C@H](C)CO)C(=O)c2cc(NS(=O)(=O)c3cccs3)ccc2O1	.	.	.	.	.	-2
COc1cccc(C(=O)Nc2nnc(Cc3ccc(OC)c(OC)c3)s2)c1	-7	-15	-1	2	.	.
Cc1ccc(-c2cnc(-c3ccncc3)o2)cc1	-14	9	.	4	40	45*
CCOc1ccc(OCc2ccc(C(=O)N(CC)CC)cc2)cc1	-7	-7	0	-4	8	78*
c1ccc(OCCNc2ccn3nc(-c4ccccc4)cc3n2)cc1	-6	.	16	2	.	53*
C[C@H](CO)N1C[C@H](C)[C@@H](CN(C)C)Oc2c(NC(=O)Nc3ccc(C(F)(F)F)cc3)cccc2C1=O	.	.	.	.	.	19
Cc1ccn2c(Cc3ccccc3)c(-c3ccc(F)cc3)nc2c1	1	.	12	-5	.	45*
COc1ccc(/C=C/c2ccncc2)c2ccccc12	9	3	.	1	-6	-5
C[C@@H]1CN([C@H](C)CO)C(=O)c2cc(-c3cncnc3)cnc2O[C@H]1CN(C)C(=O)Cc1ccccn1	.	.	.	.	.	-5
COc1cc(N=Nc2ccc(C(=O)N(C)C)cc2)c(C)cc1N	-15	-9	-3	2	2	58*
CCOC(=O)/C(=N\Nc1ncnc2ccccc12)c1ccc(OC)cc1	-8	-3	16	-13	8	-49
Cc1noc(C)c1NC(=O)N(C)C[C@@H]1Oc2ncc(C#CC3CC3)cc2C(=O)N([C@H](C)CO)C[C@H]1C	.	.	.	.	.	36
CCc1ccc(C(=O)COC(=O)c2cccc(N3C(=O)c4c(C)nc5ccccc5c4C3=O)c2)cc1	8	1	48*	-5	-9	-21
CCOCC(=O)NC1CCc2cc(OC(=O)COCC)c(OC)c(OC)c2-c2ccc(SC)c(=O)cc21 (stereo not drawn)	95*	-11	-6	11	-55	-1
NC(=O)c1ccc(N=Cc2c(O)ccc3ccccc23)cc1	4	-7	3	3	.	.
CCOCc1c(C(=O)OCC(=O)/C(C#N)=C(\C)N)oc2ccccc12	-3	4	-1	1	2	.
CN(C)C(=O)C[C@@H]1CC[C@@H]2[C@H](COC[C@H](O)CN2CC2CCCCC2)O1	.	.	.	.	.	-1
COc1cc(/C=C/c2ccc3cccc(O)c3n2)cc(Cl)c1OC	-3	-7	47*	-9	-15	-4
S=C(NCc1ccccc1)Nc1ccc2ccccc2c1	-4	-5	21	2	60	80*
O=[N+]([O-])c1ccc(NN=Cc2cc(Br)ccc2O)nc1	0	-12	0	-14	-36	-39
O=C(C[C@@H]1CC[C@H]2[C@@H](COC[C@@H](O)CN2Cc2ccccc2)O1)N[C@@H]1CCN(Cc2ccccc2)C1	.	.	.	.	.	-9
